# Assay results: PubChem BioAssay (NCATS)
# Inconclusive results are not listed. A call without a number means that no potency is given here. The source made the active and inactive calls. Calls come from the whole dose curve; as a rule, active = well fitted inhibition curve with a large enough effect; inconclusive = small, poorly fitted or top-dose-only effect, or effect the other way; inactive = no such curve, though single readings can be large or run the other way.
# Test: High Content Imaging Cell-Based qHTS for Inhibitors of the mTORC1 Signaling Pathway in MEF Cells (AID 2667)
# Conditions: series mostly up to 38.3 µM
# Description: NIH Molecular Libraries Probe Production Centers Network [MLPCN]
# NIH Chemical Genomics Center [NCGC]
# Assay Submitter (PI): Blenis, John; Hoffman, Greg; Harvard University
# NCGC Assay Overview: The mammalian target of rapamycin (mTOR) is an intracellular serine/threonine kinase Aberrant regulation of mTOR signaling plays a causative role in a number of human diseases, including cancer, benign tumors such as lymphangioleiomyomatosis (LAM) and Tuberous Sclerosis Complex (TSC), and metabolic diseases such as diabetes and obesity. This project aims to identify inhibitors of ribosomal protein S6 (rpS6) phosphorylation. The phosphorylation of rpS6 is a key event downstream of mTOR activation. The assay uses a phospho-specific antibody of phospho-rpS6 to detect inhibitors of mTOR activation. Mutations in the Tsc1 and Tsc2 genes are the underlying genetic lesions responsible for TSC, causing constitutive activation of the mTORC1 pathway and leading to profound effects on cell metabolism. Aberrant metabolism in cancer has recently received significant attention as a target to develop therapeutic agents in the treatment of cancer.1 As Tsc2-/- cells have lost the ability to respond to energy and growth factor deprivation, these cells are unable to properly down regulate cellular biosynthetic processes in response to metabolic stress, and are thus extremely sensitive to glucose deprivation-induced death.2 A central goal of this project is to explore the unique cell survival and metabolic properties of cells with Tsc1 or Tsc2 by screening for compounds that selectively target the Tsc2-/- MEFs by screening both Tsc2-/- and WT MEF cell lines. We hope to better understand these aspects of TSC physiology in order to exploit them for therapeutic benefit.
# NCGC IN Cell Assay Protocol:
# For quantitative high throughput analysis of mTORC1 signaling, we developed a cell-based assay for immuno-fluorescence based detection of rpS6 phosphorylation on the Acumen Explorer that will be used a platform for the primary small molecule screen. Mouse embryonic fibroblasts (MEFs) are cultured in 1536-well plates using DMEM + 10% FBS. Twenty-four hrs after plating, test compounds (solubilized in DMSO) are delivered and incubated with the cells for 24 hrs at 37 degree Celsius. Following the incubation, media with compound is aspirated and the cells are fixed in 4% paraformaldehyde (PFA) containing PBS + 0.2% TX-100. Next, PFA is aspirated, cells are washed two times with PBS plus 0.2% TX-100 and the cells are blocked for 1 hr at room temperature (blocking buffer: LiCOR Blocking Buffer plus 0.2% TX-100). This is followed by aspiration and staining with Alexa-488 conjugated-phospho-rpS6 Ser235/236 antibody for 2 hours at room temperature (Cell Signaling Technology # 4803, 1:50 dilution in blocking buffer). Cells are washed two times with PBS plus 0.2% TX-100, and stained with 10 uM propidium iodide (PI) for 20-25 minutes for cell number measurement (1:500 dilution of Hoescht staining is also added for IN Cell imaging). Active wells which are selected (based on Acumen results) are imaged on the IN Cell 1000 (GE Healthcare) using the D360/40X and HQ480/40X excitation filters for the Hoechst and Alexa-488 cytoplasmic stains, respectively. The fluorescence emission filters used were HQ460/40M and HQ535/50M for the Hoechst and Alexa-488 cytoplasmic stains, respectively. The normalized phospho-S6 staining is calculated as the ratio of […] for the single concentration rapamycin control ([…] nM) and DMSO columns. […] Inhibition of the pathway is defined based on the normalized phospho-S6 intensity in rapamycin treated cells. Each treatment is reported as the % positive cells in the well, where thresholds are defined by selecting wells with the highest and lowest signal and differentiating between the % non-active and % active populations. […]
# Potency is the fitted concentration of half-maximal effect.
row,Structure (SMILES),Potency
1,Ic1ccccc1CNC1C2CCN(CC2)C1C(c1ccccc1)c1ccccc1 (stereo not given),6.56 µM (active)
2,c1ccc2cc(CC3=NCCN3)ccc2c1,inactive
3,CN1CC[C@@]2(C)c3cc(OC(=O)Nc4ccccc4)ccc3N(C)[C@@H]12,inactive
4,CCCN(CCC)[C@H]1CCc2c(F)ccc(O)c2C1,inactive
5,NCCc1ccc(S(=O)(=O)F)cc1,inactive
6,c1ccc2c(N3CCNCC3)cccc2c1,inactive
7,CCCN1CCC[C@@H](c2cccc(O)c2)C1,inactive
8,CC(N)Cc1c[nH]c2ccc(OCc3cccs3)cc12 (stereo not given),13.1 µM (active)
9,OCc1cnc[nH]1,inactive
10,COc1cc(CC(C)N)c(OC)cc1I (stereo not given),inactive
11,CCCN(CCC)CCc1c[nH]c2ccc(C(N)=O)cc12,inactive
12,C[C@@H]1O[C@H](C[N+](C)(C)C)CS1,inactive
13,CC12NC(Cc3ccccc31)c1ccccc12 (stereo not given),inactive
14,C[N+](C)(C)CC#CCOC(=O)Nc1cccc(Cl)c1,inactive
15,COc1ccc2[nH]c3c(c2c1)CCNC3,inactive
16,C[N+](C)(C)CC#CCN1CCCC1=O,inactive
17,O=[N+]([O-])c1ccc2nc(N3CCNCC3)ccc2c1,inactive
18,CO[C@H]1CC=C2CCN3CCC4=C(CC(=O)OC4)[C@]23C1,inactive
19,NC(Cc1cc(O)c(O)cc1O)C(=O)O (stereo not given),inactive
20,CN1CCC(c2c[nH]c3ccc(O)cc23)CC1,inactive

row,Structure (SMILES),Potency
1,C[N+](C)(C)CCOC(=O)CBr,inactive
2,Clc1ccc(N2CC3CCC(C2)N3)nn1,inactive
3,CN1C2CCC1CC(OC(c1ccccc1)c1ccccc1N)C2 (stereo not given),inactive
4,NCCCP(=O)(O)O,inactive
5,N[C@@H](Cn1ccc(=O)[nH]c1=O)C(=O)O,inactive
6,NC(CCCCCP(=O)(O)O)C(=O)O (stereo not given),inactive
7,CCCN(CCC)C1Cc2cc(OC)c(OC)cc2C1,inactive
8,CCCn1c(C)c(C(=O)c2ccc3ccccc3c2)c2ccccc21,inactive
9,C=CCN1CC[C@]23c4c5ccc(O)c4O[C@H]2/C(=N/NC(=O)c2ccccc2)CC[C@@]3(O)[C@H]1C5,inactive
10,O=C1C=CC(=O)C=C1,inactive
11,CP(=O)(O)C1=CCNCC1,inactive
12,COc1ccc(OC)c(C(O)C(C)N)c1 (stereo not given),inactive
13,C=CCN1CCc2cccc3c2[C@H]1Cc1ccc(O)c(O)c1-3,7.36 µM (active)
14,C=CCN1C[C@@H](C)N([C@H](c2ccc(C(=O)N(CC)CC)cc2)c2cccc(OC)c2)C[C@@H]1C,inactive
15,N[C@@]1(C(=O)O)CC[C@@H](C(=O)O)C1,inactive
16,NC(=O)c1cc(N2CC2)c([N+](=O)[O-])cc1[N+](=O)[O-],inactive
17,CC(=O)OCC1=C(C(=O)O)N2C(=O)[C@@H](NC(=O)CCC[C@@H](N)C(=O)O)[C@H]2SC1,inactive
18,Cc1cc([C@@H]2CCCN2C)on1,inactive
19,O=c1c2ccccc2[se]n1-c1ccccc1,inactive
20,CCCCCCC(C)(C)c1ccc([C@@H]2C[C@H](O)CC[C@H]2CCCO)c(O)c1,inactive
